In the library only some 2.8% were active in any assay of this set; here they are far more common.
KDM5B inh – inhibitors of human KDM5B histone demethylase; hit rate 2.6% among 220,000; Potency, µM (titrated, usually from 57.7 µM), actives largely listed as inhibitors; AID 1347165; Q9UGL1; KDM5B demethylase, FDH-coupled NADH fluorescence (FDH is formaldehyde dehydrogenase); note: nearly all actives have a fitted effect of over 70% in size
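Measured: NADH fluorescence change, 30 min, RT. System: KDM5BΔAP 200 nM final, H3K4me3 peptide, α-KG, Fe(II), ascorbate, NAD⁺ plus FDH, pH 7.5 HEPES. Compounds: titrated, 10 min pre-incubation with enzyme.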
IP6K1 inh – blocks human inositol hexakisphosphate kinase 1; Q92551; IP6K1 kinase, ADP-Glo luminescence, 2 h; active compounds read low; activity change, % (series mostly up to about 58 µM); hit rate 0.81% among 140,000; in the data active = activity change below about -25%
Target sequence (Q92551 whole entry, looked up): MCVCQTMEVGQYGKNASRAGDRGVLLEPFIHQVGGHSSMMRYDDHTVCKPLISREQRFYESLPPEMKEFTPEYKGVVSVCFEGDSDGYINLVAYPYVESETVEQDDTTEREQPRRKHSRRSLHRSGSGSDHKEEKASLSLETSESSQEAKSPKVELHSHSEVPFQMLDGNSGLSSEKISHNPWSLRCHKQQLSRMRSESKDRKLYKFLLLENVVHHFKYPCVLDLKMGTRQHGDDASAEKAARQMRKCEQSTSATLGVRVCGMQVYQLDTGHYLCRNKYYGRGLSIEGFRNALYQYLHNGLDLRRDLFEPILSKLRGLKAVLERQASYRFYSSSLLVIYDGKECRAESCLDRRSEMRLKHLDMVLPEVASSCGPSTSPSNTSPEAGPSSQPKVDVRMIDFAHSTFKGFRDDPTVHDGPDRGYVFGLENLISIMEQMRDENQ
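ADP-Glo luminescence measures ADP made by human IP6K1 during a 2 h RT reaction with ATP/IP6 (mix at 1.3 mM/130 uM); top library doses 57.5 and 19.1 uM final.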
Large screens that a line does not name were inactive.

CCCC(=O)N1CCCC(c2noc(COc3ccccc3F)n2)C1 (stereo not drawn)	none
COc1ccc(N2CC(c3noc(-c4cccc(F)c4)n3)CC2=O)cc1OC (stereo not drawn)	none
O=C1c2cnc(-c3ccoc3)nc2OCCN1Cc1ccc(F)cc1F	KDM5B inh 35µM
Cc1nn(C(=O)COc2ccccc2)c(C)c1Sc1ccccc1	none
CC1(COCC2CC2)COc2ccc(C(=O)NCc3ccccc3)cc2N1 (stereo not drawn)	KDM5B inh 35.5µM
CCc1ccccc1NC(=O)c1ccc2c(c1)N(Cc1cc(C)ccc1C)C(=O)c1ccccc1S2(=O)=O	none
CCc1ccc2oc(=O)cc(CN3CCN(CC(=O)Nc4ccc5c(c4)OCCO5)CC3)c2c1	none (no result: IP6K1 inh)
O=C(C1CCCC1)N1CCCN(c2ccc3nnc(-c4ccccc4)n3n2)CC1	none (no result: KDM5B inh)
COc1ccc(NC(=O)NC[C@H]2O[C@@H](CO)[C@@H](O)C2N2CCN(c3ccccc3)CC2)cc1 (stereo partly drawn)	KDM5B inh inconclusive
COc1ccccc1-c1cc(-c2c(C)noc2C)cc2c1C(=O)N(C)C2	KDM5B inh inconclusive
Cc1ccccc1-c1nccc2c(=O)cc(N3CCOCC3)oc12	KDM5B inh 35µM
Cc1ccc(NC(=O)C2CCCc3ccccc32)c(Cl)c1 (stereo not drawn)	none (no result: IP6K1 inh)
CNC(=O)[C@@H]1CN(C(=O)c2cc3ccc(OC)cc3[nH]2)C[C@H]1C1CCN(C)CC1	KDM5B inh 20µM
Cn1c(=O)n(C)c2cc(CNCc3ccc(F)cc3)ccc21	none
C[C@@H](NC(=O)C1CCCCC1)c1onc(-c2ccc(Cl)cc2)c1C(=O)O	none
COc1ccccc1-c1cc2c(ccn2Cc2ccncc2)c(N2CCOCC2)n1	KDM5B inh inconclusive
O=C(c1cc(-c2cccc(C(F)(F)F)c2)c2nncn2n1)N1CCCCC1	none (no result: KDM5B inh)
O=C(c1ccc2c(c1)OCO2)N1CCCN(c2cc(-c3ccc(F)cc3)[nH]n2)CC1	none
Clc1cccc(Nc2cnc3ccc(N4CCOCC4)nn23)c1	KDM5B inh 31.6µM
COC(=O)NC1CCCN(Cc2ccc(-c3cc(C)cc(C)c3)cc2)C1 (stereo not drawn)	none (no result: KDM5B inh)
COc1ccc2[nH]c(=O)c(CCC(=O)NC(C)c3cn(C)nc3C)cc2c1 (stereo not drawn)	KDM5B inh inconclusive
CC(C)NC(=O)C1CCc2nnc(CNC(=O)c3ccccc3)n21 (stereo not drawn)	none
O=C(Nc1ccccc1Cl)N1CCCC2(C1)Nc1cccnc1NC2=NC1CCCC1 (stereo not drawn)	KDM5B inh 28.2µM
CC(=O)N1CCc2c(n(Cc3cccnc3)n(CCc3ccccc3)c2=O)C1	none
COc1ccc(-c2csc(NC3OC(=O)c4c3ccc(OC)c4OC)n2)cc1 (stereo not drawn)	none (no result: IP6K1 inh)
CN1CCN(C(=O)CCC[C@@H]2[C@H]3CCCN4CCC[C@@H](CN2Cc2ccccc2)[C@@H]34)CC1	KDM5B inh 31.6µM
N#Cc1ccccc1-c1cc2c(ccn2Cc2ccncc2)c(N2CCOCC2)n1	KDM5B inh inconclusive
CC(C)NC(=O)N[C@H]1CCN2C(=O)c3cc(-c4ccc5c(c4)OCO5)ccc3NC(=O)[C@@H]2C1	KDM5B inh 32µM
O=c1[nH]c(Nc2ccccc2)nc2nccc(-c3ccco3)c12	none (no result: IP6K1 inh)
COCCN[C@@H]1C[C@@H]2c3[nH]c4ccccc4c3C[C@@H](C(=O)OC)N2[C@H](c2ccc(C(C)C)cc2)C1	KDM5B inh inconclusive
Cc1ccnc(N2CCC(O)(c3ccc(F)cc3)CC2)n1	KDM5B inh 28µM
Cc1nn(Cc2ccc(F)cc2)c2sc(C(=O)N3CCN(CC(=O)N4CCCC4)CC3)cc12	none (no result: IP6K1 inh)
CCN(CC)CCNC(=O)CCc1cc2cc(OC)ccc2[nH]c1=O	KDM5B inh 28µM
Cc1cc(C(=O)NCCCOC(C)C)c2c(C3CCCN3)noc2n1 (stereo not drawn)	KDM5B inh 50.1µM
O=S(=O)(c1cccnc1)N1CCCC2(C1)Nc1cccnc1NC2=NCc1ccccc1 (stereo not drawn)	KDM5B inh 28.2µM
Cc1ccc(CNC(=O)N2CCn3nnc(CCC(=O)NC4CC4)c3C2)cc1	none
O=C(CCc1cc2ccccc2[nH]c1=O)NCCCN1CCCC1=O	none
CN1C(=O)N[C@@H](Cc2c[nH]c3c(Cl)cccc23)C1=O	none (no result: KDM5B inh)
CC1=C[C@@H](CN(C)CCN(C)C)[C@H](C(C)C)C[C@H]1Cc1nnc(-c2ccccc2)o1	none
CCOc1ccccc1Cn1c(SCC(=O)NC(C)(C)C)nc2c(sc3ncccc32)c1=O	none (no result: IP6K1 inh)
CCCCn1nc(C(=O)Nc2ccc(OCC(=O)NCC)cc2)c2ccccc2c1=O	none (no result: IP6K1 inh)
CCCc1noc(-c2nc(-c3ccc4c(c3)OCO4)no2)n1	KDM5B inh 25.1µM
COc1ccc(F)cc1CN1CCC(CO)(CN2CCCC2)CC1	none
COc1ccc(-c2[nH]nc3ncc(-c4ccc([S+](C)(=O)[O-])cc4)nc23)cc1F	none
COc1cccc(-c2cc3c(=O)n(CCNC(=O)c4ccc(C)cc4)ccn3n2)c1	KDM5B inh 17.8µM
Cn1nccc1CN1CCC2(CC1)CC(=O)c1ccccc1O2	KDM5B inh 28µM
CCc1ccccc1NC(=O)c1cc2c(s1)CN(C(C)C)C2	KDM5B inh 7.1µM
CN1CCCC2(C1)CN(C)c1ccc(C(=O)NCCOc3ccccc3)cc12 (stereo not drawn)	KDM5B inh 40µM
FC(F)(F)c1ccnc(-c2cc(NCc3ccccn3)nc3[nH]ccc23)c1	none
CN1C(=O)CCCCC1C(=O)NCc1ccc(Cl)cc1 (stereo not drawn)	none
CCOc1ccc(S(=O)(=O)c2cn(Cc3cc(C)ccc3C)c3ccc(OCC)cc3c2=O)cc1	none
C#CCNC(=O)c1nc(-c2ccc(F)cc2)c2ccccn12	none
Cc1cccc(OCC(=O)Nc2cccc(OCc3cc(=O)n4cccc(C)c4n3)c2)c1	KDM5B inh inconclusive
Cc1ccc(CNC(=O)c2noc(-c3ccc4c(c3)OCO4)n2)cc1	KDM5B inh 35.5µM
CC(C)(C)C(=O)Nc1ccc2oc(-c3ccccc3)cc(=O)c2c1	none (no result: IP6K1 inh)
CC(C)c1ccccc1NC(=O)c1ccc2c(c1)NC(=O)CS2	none (no result: IP6K1 inh)
O=C1NCCN2CC3(CCN(C(=O)Nc4ccc5c(c4)OCCO5)CC3)CC12 (stereo not drawn)	KDM5B inh 25µM
COc1ccccc1-c1nc(N2CCOCC2)cc2c1CN(Cc1cnn(C)c1)C2=O	KDM5B inh 35.5µM
COc1ccc(CN2C[C@@H](F)[C@@H](OCc3nc4ccccc4n3C)C2)cn1	none
Cc1cc(CNC(=O)c2cc(C(C)C)n3ncnc3n2)c2[nH]c(C)c(C)c2c1	KDM5B inh inconclusive
COCCNC(=O)C1(C)CN(C)Cc2ccc(Nc3cccc(OC)c3)nc21 (stereo not drawn)	KDM5B inh inconclusive
Cc1cc(C)c(CNC(=O)c2cc(-c3ccc(CN(C)C)cc3)cc3ncn(C)c23)c(=O)[nH]1	none
O=C(Cc1ccc2c(c1)OCO2)N1CCc2onc(-c3cccc(F)c3)c2C1	none
CN(C)C[C@@H]1CN(c2ncccn2)C[C@H]1NC(=O)c1nn(C)c2ccccc12	KDM5B inh 32µM
CCN1CCN(C(=O)C2CCCN(Cc3cccnc3)CCC(=O)NCC2)CC1 (stereo not drawn)	none
COc1ccc(CNC(=O)Cn2c(-c3ccc(Cl)cc3)nc(C)c(CCO)c2=O)cc1	none
COc1ccc(-c2cc(C(=O)N3CCOCC3)c3c(C4CCNC4)nn(C)c3n2)cc1 (stereo not drawn)	KDM5B inh 79.4µM
Cc1noc(-c2ccn3c(CNC(=O)c4ccc(C)c(C)c4)nnc3c2)n1	KDM5B inh inconclusive
